mHTT-CaM PPI inh: disrupts binding of mutant huntingtin to calmodulin; hit rate 3.6% among 190,000; AID 1671202; inhibition, % at 15 µM; AlphaScreen His-mHTT/GST-CaM binding, luminescence; P42858;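 also: 0% = both proteins with DMSO and 100% = one protein alone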
Pf apPOL block: Pf-apPOL DNA polymerase inhibition; Recombinant Pf-apPOL, molecular beacon fluorescence, 1.5 h; inhibition, % at 10 µM; hit rate 0.25% among 210,000; AID 1794808
* marks the source's active call; other numbers are inactive results; ! = not confirmed by another sample. The sample as a whole holds a higher share of hits than the screen did. Rule as the data show it: active = inhibition above about 50%; inactive = the rest.

Results for O=[N+]([O-])c1cc([N+](=O)[O-])c2cc(-c3ccco3)[nH]c2c1 ?
mHTT-CaM PPI inh: 53*

What do the screens show for `CC(C)CCNC(=O)C1(C)CCC(=O)N1CCCN1CCCC1=O` (centres undefined)?
mHTT-CaM PPI inh: -11; Pf apPOL block: 2

How did COc1cc(NC(=O)CSc2nc3nc(C)c(Cc4ccccc4C)c(C)n3n2)cc(OC)c1 do in these assays?
mHTT-CaM PPI inh: 16; Pf apPOL block: -8

How did O=[N+]([O-])c1ccccc1/C=C/CN1CCN(c2cccc(Cl)c2)CC1 do in these assays?
mHTT-CaM PPI inh: 59*; Pf apPOL block: -3

How did CCOCCCNC(=O)N1CC(CC)Oc2ccc(C)cc21 (centres undefined) do in these assays?
mHTT-CaM PPI inh: -1; Pf apPOL block: -6

What do the screens show for `CSc1ccc(C2N(c3ccc(F)cc3)C(=O)C3CCCN32)cc1` (centres undefined)?
mHTT-CaM PPI inh: 15; Pf apPOL block: 4

Results for CCc1ccc(NC(=O)CSc2nnc(-c3ccco3)o2)cc1 ?
mHTT-CaM PPI inh: 0; Pf apPOL block: -9

What do the screens show for `Cc1cc(Nc2ccc(I)cc2)c2cc(Cl)ccc2n1`?
mHTT-CaM PPI inh: 4; Pf apPOL block: -5

What do the screens show for `Brc1cccc(CN2CCC(N3CCCCC3)CC2)c1`?
mHTT-CaM PPI inh: 10; Pf apPOL block: 3

What do the screens show for `O=S(=O)(NCC(c1ccsc1)N1CCOCC1)c1cccs1` (centres undefined)?
mHTT-CaM PPI inh: -23; Pf apPOL block: -3

Results for CCCc1sc(NC(=O)c2cc(OC)c(OC)c(OC)c2)nc1-c1ccc(OC)c(OC)c1 ?
mHTT-CaM PPI inh: 55*; Pf apPOL block: -1

What do the screens show for `CC(C)(C)N=C1Nc2ccccc2NC12CCCN(C(=O)COc1ccccc1)C2` (centres undefined)?
mHTT-CaM PPI inh: 36; Pf apPOL block: -5

Results for O=[N+]([O-])/C=C/c1ccc(-c2ccc(Cl)cc2)o1 ?
mHTT-CaM PPI inh: 84*; Pf apPOL block: 4

What do the screens show for `Cc1cccc(C2=N[C@@H](CC(C)C)CO2)c1`?
mHTT-CaM PPI inh: -14; Pf apPOL block: -4

Results for Oc1ccc2ccccc2c1N=Nc1ccccn1 ?
Pf apPOL block: -207

What do the screens show for `O=C(CN(C1CCCCC1)S(=O)(=O)c1ccccc1)N1CCCCCC1`?
mHTT-CaM PPI inh: 2; Pf apPOL block: 46

How did O=C(CSc1nc2ccccc2[nH]1)Nc1nnc(-c2ccccc2)s1 do in these assays?
mHTT-CaM PPI inh: 16; Pf apPOL block: -14

What do the screens show for `COc1cccc(-c2nc(-c3ccc4ncn(C)c4c3)no2)c1`?
mHTT-CaM PPI inh: -8; Pf apPOL block: -6

What do the screens show for `O=C1NC(=S)N/C1=C/c1ccc(-c2ccc3c(c2)C(=O)NC3=O)o1`?
mHTT-CaM PPI inh: 55*

What do the screens show for `O=C(Nc1cccc2cccnc12)c1cccc([N+](=O)[O-])c1`?
mHTT-CaM PPI inh: -1; Pf apPOL block: 1

What do the screens show for `COc1ccc(CNC(=O)CCC(=O)N2CC3CCCN3c3ccccc32)c(OC)c1` (centres undefined)?
mHTT-CaM PPI inh: 36; Pf apPOL block: -4

Results for O=C(NCc1cccnc1)c1ccc(N2CCN(c3ccccn3)CC2)c([N+](=O)[O-])c1 ?
mHTT-CaM PPI inh: 30; Pf apPOL block: -5

Results for O=C(Nc1ccc(Oc2ccccc2)cc1)c1ccncc1 ?
mHTT-CaM PPI inh: 12; Pf apPOL block: 0

How did C=CCc1c(C)nc2nc(SCC(=O)Nc3ccc(C)c(C)c3)nn2c1C do in these assays?
mHTT-CaM PPI inh: 53*; Pf apPOL block: -4

Results for COCCC(=O)N1CCc2c(c(-c3nc(C)no3)nn2C)C1 ?
mHTT-CaM PPI inh: -2; Pf apPOL block: -4

How did CCn1ccc(C(=O)N2CCC(c3nc(-c4cccnc4)n[nH]3)CC2)n1 do in these assays?
mHTT-CaM PPI inh: 1; Pf apPOL block: 6

What do the screens show for `O=C(NCCCn1ccnc1)C(=O)Nc1ccc(F)c(Cl)c1`?
mHTT-CaM PPI inh: 70*; Pf apPOL block: -2

What do the screens show for `Cc1ccnc(NC(c2cccs2)c2ccc3cccnc3c2O)c1` (centres undefined)?
mHTT-CaM PPI inh: 100*; Pf apPOL block: 4

What do the screens show for `O=C(CN(c1ccc(Cl)c(C(F)(F)F)c1)S(=O)(=O)c1ccccc1)Nc1cccnc1`?
mHTT-CaM PPI inh: 35; Pf apPOL block: 7

How did COc1cc(OC)c(OC)cc1/C=C1\NC(=O)N(Cc2ccccc2F)C1=O do in these assays?
mHTT-CaM PPI inh: -6; Pf apPOL block: 7

What do the screens show for `O=C(c1ccc(Cl)cc1)N1N=C(c2ccc([N+](=O)[O-])cc2)CC1(O)C(F)(F)F` (centres undefined)?
mHTT-CaM PPI inh: 51*; Pf apPOL block: -1

Results for COc1ccc2c(c1)C(C)(C)C1(C=Cc3cc([N+](=O)[O-])cc(OC)c3O1)N2C (centres undefined) ?
mHTT-CaM PPI inh: 61*; Pf apPOL block: 3

Results for O=C(c1ccc2ncccc2c1)N1CCc2nc3cc(-c4ccccc4)[nH]n3c(=O)c2C1 ?
mHTT-CaM PPI inh: 99*; Pf apPOL block: 96*

How did Cc1ccc(N=C2SCC(=O)N2c2ccc(C)cc2)cc1 do in these assays?
mHTT-CaM PPI inh: -11; Pf apPOL block: -1

How did COc1ccccc1C=C1Oc2c(ccc3c2CN(CCN2CCOCC2)CO3)C1=O do in these assays?
mHTT-CaM PPI inh: 57*; Pf apPOL block: -24

How did N=C1NC(=O)/C(=C\c2ccc(-c3cccc(C(F)(F)F)c3)o2)S1 do in these assays?
mHTT-CaM PPI inh: 43; Pf apPOL block: -1

Results for O=S(=O)(c1cccs1)n1nnc2ccccc21 ?
mHTT-CaM PPI inh: 84*!; Pf apPOL block: -6

How did CCOc1ccc(N=C2NC(=O)/C(=C\c3ccc(OC)c(OC)c3)S2)cc1 do in these assays?
mHTT-CaM PPI inh: 8; Pf apPOL block: -3

Results for CC(C)C[C@@H]1COc2cccc(N3CCN(Cc4ccccc4F)CC3)c2S(=O)(=O)N1 ?
mHTT-CaM PPI inh: 44; Pf apPOL block: -6

Results for CCOc1ccccc1C(=O)Nc1c2c(nn1-c1ccc(F)cc1)CS(=O)(=O)C2 ?
mHTT-CaM PPI inh: 3; Pf apPOL block: -2

Results for NC(=O)CSCC(=O)Nc1ccccc1 ?
mHTT-CaM PPI inh: 0; Pf apPOL block: -4

What do the screens show for `CSc1ccc(C(Nc2ccccn2)c2ccc3ccc(C)nc3c2O)cc1` (centres undefined)?
mHTT-CaM PPI inh: 78*; Pf apPOL block: -9

Results for O=[N+]([O-])c1cccc(C(Nc2ccccn2)c2ccc3cccnc3c2O)c1 (centres undefined) ?
mHTT-CaM PPI inh: 100*; Pf apPOL block: -3

Results for CCCn1ncc(N2CCC(C(=O)Nc3ccc(OC)cc3OC)CC2)cc1=O ?
mHTT-CaM PPI inh: 20; Pf apPOL block: -2

What do the screens show for `Nc1nc(Sc2cc(-n3cccc3)c(Cl)cc2[N+](=O)[O-])n[nH]1`?
Pf apPOL block: -3

How did Cc1cccc(CN2CCCn3nc(C(=O)Nc4ccc(F)cc4C)cc3C2=O)c1 do in these assays?
mHTT-CaM PPI inh: 6; Pf apPOL block: 74*

Results for Cc1ccc(N2COc3cc4c(cc3C2)OCO4)cc1Cl ?
mHTT-CaM PPI inh: 18; Pf apPOL block: -1

Results for COc1ccc2cc(C(C)=NOC(=O)Nc3ccc(OC(F)(F)F)cc3)ccc2c1 ?
Pf apPOL block: -14

What do the screens show for `Cc1cn(CCC(=O)Nc2nn(C)c3cccc(F)c23)c2ccccc12`?
Pf apPOL block: -4

Results for CC(C)Cn1c(=O)c(N2CCN(C(=O)c3ccc4ncccc4c3)CC2)nc2ccncc21 ?
mHTT-CaM PPI inh: 8; Pf apPOL block: -1
